Only some compounds are listed: those with a hit (about 7.3% of all), similar ones and a draw of the others.
Vaccinia Venus: vaccinia inhibition (Venus reporter) | Vaccinia virus Venus reporter expression, fluorescence | Potency, µM (titrated, usually from 36.5 µM), usual class: inhibitors | 330,000 compounds, 0.46% hits | AID 720580; calls by dose curve; tested in A549 cells; also: nearly all actives have a fitted effect of over 30% in size
HCV inhibitor: HCV inhibition; Potency, µM (highest dose often 41.8 µM), hits mostly inhibitors; 340,000 compounds, 3.4% hits; Huh7.5.1 HCVcc-Cre infection, luciferase reporter, 44 h; active = well fitted inhibition curve with a large enough effect; inconclusive = small, poorly fitted or top-dose-only effect, or another doubt; inactive = no such curve, though single readings can be large or run the other way
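After 44 h co-culture of compound, cells and HCVcc-Cre (~0.5 moi), substrate is added for 15 min at room temperature and luciferase measured over 15 sec. Cells were seeded at 1,000/well and pre-cultured 4 h.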
Vaccinia mCherry: vaccinia inhibition (mCherry reporter); 310,000 compounds, 0.63% hits; Potency, µM (top dose mostly 36.5 µM), actives largely listed as inhibitors; Vaccinia virus mCherry reporter infection, fluorescence; calls by dose curve; tested in A549 cells; also: nearly all actives have a fitted effect of over 35% in size
FMDV inh: foot and mouth disease virus antiviral activity; Potency, µM (top dose mostly 57.9 µM), actives largely listed as inhibitors; AID 1159524; FMDV antiviral cell-based qHTS; 410,000 compounds, 1.2% hits; calls by dose curve; tested in HEK293T cells; also: read-out not given here; nearly all actives have a fitted effect of over 45% in size
HCMV antiviral: blocks human cytomegalovirus replication | HFF cells, HCMV-luciferase reporter, 72 h; stronger effect = lower value | activity change, negative = inhibition, % at 57.5 µM | 410,000 compounds, 4.5% hits | AID 1259415; in the data active = activity change below about -60%; inconclusive = no clear call, values can overlap the other calls; inactive = above about -39%
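Two-dose cell screen: HFF monolayers treated with compounds and infected with luciferase-expressing HCMV at 1 PFU/cell, 72 h at 37C, then lysed for luciferase measurement.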
Hits are given with their value; . = inactive; ? = inconclusive; / = no result shown; ! = a repeat was not active; [ ] = remark or other dose.

SMILES	Vaccinia Venus	HCV inhibitor	Vaccinia mCherry	FMDV inh	HCMV antiviral
Cc1ccc(C)c(NC(=O)CN(C)C(=O)[C@@H](NC(=O)c2ccc(C(C)(C)C)cc2)C(C)C)c1	14µM	?	28µM	?	.
CCOc1ccccc1NC(=S)N(CCCN1CCOCC1)Cc1cn(C)c2ccccc12	.	?	.	.	?
COc1cccc(Nc2nc3ccc(C)cc3nc2-n2nc(C)cc2C)c1	.	/	.	.	.
O=C(NCc1ccc(Cl)cc1)C(=O)c1cn(CC(=O)N2CCOCC2)c2ccccc12	/	.	/	.	-87
CCC1CCc2sc(C(=O)NCc3ccccn3)cc2C1 (centres undefined)	.	.	.	.	.
O=C(Nc1cccc2ncccc12)c1cccc(Br)c1	.	.	.	.	.
COc1ccc(OC)c(S(=O)(=O)Nc2ccc(-c3ccc4nncn4n3)cc2)c1	10µM	?	8.91µM	.	?
c1ccc(CNc2c3c(nc4ncnn24)CCC3)cc1	.	.	.	.	.
CC(C)Cc1nc2oc3c(NCC4CCCO4)ncnc3c2c2c1CCC2 (centres undefined)	/	14µM	/	?	.
COC(=O)[C@@]1(Cc2ccc(F)cc2)[C@H]2C(CC(=O)C(=O)N3CCCC3)C(=O)C[C@H]2CN1C(=O)c1ccccc1 (some centres undefined)	.	/	.	?	?
CC(=O)N1CCSc2ccc(S(=O)(=O)NCCc3ccc(C)cc3)cc21	.	?	.	.	.
CC(C)/C=C(/C(=O)c1ccc(Cl)cc1Cl)n1cncn1	.	.	.	35.5µM	.
CCn1cc(C(=O)NCc2ccncc2)c(=O)c2cc(F)c(N3CCN(C(=O)c4ccco4)CC3)cc21	.[7.34 µM]	?	.[7.34 µM]	?	.
COc1ccc(NS(=O)(=O)c2ccc3c(c2)OCCO3)cc1OC	.	6.3µM	.	.	-75
CN1CC2(Cc3c1ccc1ccccc31)C(=O)OC(C)(C)OC2=O	6.3µM	.	4µM	?	.
CCc1ccc(NC(=O)CC2C(=O)N(c3cccc(C)c3)C(=O)N2Cc2ccco2)cc1 (centres undefined)	.	/	.	.	?
Cc1ccc(CN(Cc2cccn2-c2nnc(N3CCCC3=O)s2)C(=O)Nc2cc(C)cc(C)c2)cc1	.	/	.	.	.
O=C1NC(=S)SC1=Cc1cccs1	.	.	.	.	.
COC(=O)Cn1c(=NC(=O)c2ccc(S(=O)(=O)N3CCc4ccccc4C3)cc2)sc2cc(OC)ccc21	.	.	.	.	.
CCOc1ncnc2c1[nH]c1ccccc12	.	10µM	?	.	.
O=C(NCCCn1ccnc1)c1nn2c(C(F)(F)F)cc(-c3ccc(Br)cc3)nc2c1Cl	?	?	?	35µM	.
CSc1ccc(/C=C/c2nc3ccccc3n2S(=O)(=O)c2cccc(Cl)c2)cc1	.	/	?	.	-65
Cc1ccc(N2C(=O)CC(c3ccccc3F)C3=C2COC3=O)cc1Cl (centres undefined)	.	/	.	.	.
COc1ccc(Nc2oc(COc3ccc(Cl)cc3)nc2C#N)cc1	.	?	.	?	-78.3
O=Cc1cn(Cc2ccc(F)cc2)c2ccccc12	.	.	.	.	.
SMILES	Vaccinia Venus	HCV inhibitor	Vaccinia mCherry	FMDV inh	HCMV antiviral
O=C(NCCc1ccccc1Cl)c1cc(COc2ccc(F)cc2F)on1	/	11µM	/	.	/
O=C(Cc1ccc(F)cc1)NO	.	/	.	/	/
Oc1ccc(C[C@H]2CNC(=S)N2CC2CCCN2C[C@H](Cc2ccccc2)N2C[C@H](Cc3ccc(O)cc3)N(CC3CCCCCC3)C2=S)cc1 (some centres undefined)	?	?	?	?	-62.6
COc1ccc(-c2cc(C(=O)Nc3ccc(C(N)=O)cc3)c3ccccc3n2)cc1OC	.	?	.	.	-92
Cc1c(O)c(O)cc2c1CC=C1[C@]3(C)CC[C@]4(C)CC[C@@](C)(C(=O)O)CC4[C@]3(C)CC[C@]12C (some centres undefined)	.	/	.	25µM	/
Cc1ccc2cc(CCNC(=O)CC(C)C)c(=O)[nH]c2c1	.	.	.	.	-67
Cc1ccc2c(c1)N(C(=O)N1CCC(C(=O)NC3CCCCCC3)CC1)CC(C)O2 (centres undefined)	.	/	.	.	.
Cc1ccc2[nH]c3c(Cl)ncnc3c2c1	.[7.34 µM]	.	.[7.34 µM]	.	.
COc1ccc(Br)cc1C1NC(c2ccc3c(c2)OCO3)=CC(c2ccccc2O)N1 (centres undefined)	.	/	.	/	/
COc1cc(Cl)cc(/C=N\NC(=O)c2ccc3c(c2)OCO3)c1O	?	/	?	.	-60
Cc1ccc(-n2[nH]c(=O)c(-c3ccccn3)c2C)cc1	.	.	.	7.1µM	?
Cc1cc(C)c2nc(N(CCCN(C)C)C(=O)c3ccc(S(=O)(=O)N4CCCCCC4)cc3)sc2c1	?	11µM	.	.	?
CCO[C@@H]1OC(C(N)=O)=C[C@H](c2ccc3c(c2)OCO3)[C@H]1CCCO	.	.	.	.	-95.2
Cc1cc(C)c(S(=O)(=O)Nc2ccc(-c3ccc(N4CCCCC4)nn3)cc2)c(C)c1	.	/	.	.	.
Cc1cc(N2CCN(C)CC2)ccc1NC(=O)c1ccc(-c2ccc(Cl)cc2)o1	.	14µM	?	.	?
CC(C)n1ncc2c(C(=O)N3CCN(c4ccc(F)cc4)CC3)cc(-c3ccccc3)nc21	/	.	/	.	-70.5
CCCCNC(=O)c1nc(-c2cccnc2)oc1-c1ccc(OC(F)(F)F)cc1	.	/	.	.	.
COc1ccccc1C1=NNC(=NCc2ccccc2)SC1	.	.	.	.	-60
Fc1cccc(-n2ncc3c2ncn2nc(Cc4ccccc4)nc32)c1	.	/	.	.	?
CCN(CC)CCNC(=O)c1ccc(NCN2C(=O)NC(c3ccccc3)(c3ccccc3)C2=O)cc1	/	/	/	/	.
CCn1c2ccccc2c2cc(NC(=O)COc3ccc(OC)cc3)ccc21	/	?	/	.	.
O=C(Nc1ccc(C(=O)N2CCCC2)cc1)C1CCC1	.	.[8.37 µM]	.	.	.
CC(C)C(=O)Nc1cccc(COc2ccc(CN(Cc3ccccc3)C(=O)OC(C)(C)C)cc2)c1	.	0.5µM	.	11µM	.
CCN(CC)S(=O)(=O)c1ccc(O)c(NC(=O)CN2CCc3ccccc3C2)c1	.	.	.	.	.
CN1CCN(c2ccc(NC(=O)c3ccc(Br)o3)cc2)CC1	/	.	/	.	.
SMILES	Vaccinia Venus	HCV inhibitor	Vaccinia mCherry	FMDV inh	HCMV antiviral
Cc1cc(Br)cn2c(Cc3cccc(F)c3)c(-c3ccc(Cl)cc3)nc12	?	/	.	.	.
O=[N+]([O-])c1nccn1CC(O)CCN1CCOCC1 (centres undefined)	/	/	/	/	.
CN1OC(C)(CC(=O)Nc2ccccc2)N=C1c1ccccc1 (centres undefined)	/	/	/	/	.
Cc1cccc(-c2nc(CSCC(=O)N3CCN(c4cccc(C)c4C)CC3)c(C)o2)c1	.	/	.	?	-65
Cc1ccc(C)c(N2CCN(C(=O)C3CCN(c4nc(C)cc(C)n4)CC3)CC2)c1	/	?	/	18µM	.
CC1=C(C)C(=O)C(CCCCC#CCCCC#CCO)=C(C)C1=O	.	.[8.37 µM]	.	22µM	/
Cc1cccc2nc(-c3cccnc3)c(Nc3ccc(C(C)C)cc3)n12	?	/	?	28.2µM	-83.0

Assay outcomes (PubChem BioAssay)
